Measured values from PubChem BioAssay AID1159580 (chemical genetic matrix, 2015).
“And” between values parts separate entries of the source, which are not always exact repeats. Equal values may be shown once. The campaign covered roughly 5,500 compounds. About 2,000 (36%) were called active. About 18% were inconclusive and are not listed. Cut-off read from the data, not from the text of the source: active = normalized growth mostly below about 0.91 (no sharp cut-off); inconclusive = no clear call, values can overlap the other calls; inactive = mostly above about 0.92. The list shows a part of the results.

Test: chemical genetic growth profiling, strain panel (AID 1159580);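 note: tested at 20 µM; growth read once vehicle control cultures reached saturation at 30 °C; 1 = growth at the plate median or of vehicle wells; lower values mean less growth of the strain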
Settings: S. cerevisiae deletion strains, growth OD

Measured: normalized growth

COc1cc([C@@H]2c3cc4c(cc3[C@H](OC(C)=O)[C@H]3COC(=O)[C@H]23)OCO4)cc(OC)c1OC
inactive: locus YAL021C, strain ccr4, active compounds read low 0.992 | locus YAL026C, strain drs2, active compounds read low 1.01 | locus YAL030W, strain snc1, active compounds read low 0.999 | locus YBL061C, strain skt5, active compounds read low 1.01 | locus YBR009C, strain hhf1, active compounds read low 1.01 | locus YBR021W, strain FUR4, active compounds read low 0.956 | locus YBR023C, strain chs3, active compounds read low 1 | locus YBR171W, strain sec66, active compounds read low 1.02 | locus YBR229C, strain ROT2, active compounds read low 0.99 | locus YBR231C, strain swc5, active compounds read low 1 | locus YBR279W, strain paf1, active compounds read low 0.976 | locus YCL011C, strain gbp2, active compounds read low 1 | locus YCL016C, strain dcc1, active compounds read low 1.01 | locus YCL029C, strain bik1, active compounds read low 0.986 | locus YCL061C, strain MRC1, active compounds read low 1.01 | locus YCL069W, strain vba3, active compounds read low 0.999 | locus YCR088W, strain abp1, active compounds read low 1.01 | locus YDL005C, strain med2, active compounds read low 1.01 | locus YDL035C, strain GPR1, active compounds read low 1.02 | locus YDL040C, strain nat1, active compounds read low 0.996 | locus YDL074C, strain BRE1, active compounds read low 0.991 | locus YDL101C, strain DUN1, active compounds read low 0.998 | locus YDL134C, strain PPH21, active compounds read low 1.03 | locus YDL185W, strain tfp1, active compounds read low 0.983 | locus YDL192W, strain arf1, active compounds read low 1.01 | locus YDR001C, strain nth1, active compounds read low 0.999 | locus YDR069C, strain doa4, active compounds read low 1.02 | locus YDR101C, strain arx1, active compounds read low 0.996 | locus YDR137W, strain rgp1, active compounds read low 0.884 | locus YDR159W, strain sac3, active compounds read low 1.01 | locus YDR162C, strain NBP2, active compounds read low 1.02 | locus YDR195W, strain ref2 1 | locus YDR297W, strain sur2, active compounds read low 0.998 | locus YDR318W, strain mcm21, active compounds read low 0.987 | locus YDR334W, strain swr1, active compounds read low 1.01 | locus YDR335W, strain msn5, active compounds read low 0.998 | locus YDR388W, active compounds read low 0.98 | locus YDR392W, strain spt3, active compounds read low 1.01 | locus YDR502C, strain sam2, active compounds read low 0.989 | locus YEL003W, strain gim4, active compounds read low 1.01 | locus YEL037C, strain rad23, active compounds read low 1 | locus YEL061C, strain CIN8 (second series), active compounds read low 0.996 | locus YEL061C, strain CIN8, active compounds read low 1 | locus YER015W, strain faa2, active compounds read low 1.02 | locus YER016W, strain bim1, active compounds read low 1 | locus YER110C, active compounds read low 0.96 | locus YER111C, strain swi4, active compounds read low 1.01 | locus YER155C, strain BEM2 (second series), active compounds read low 1.04 | locus YER155C, strain BEM2, active compounds read low 0.983 | locus YER167W, strain BCK2, active compounds read low 0.998 | locus YFR010W, strain ubp6, active compounds read low 1 | locus YGL078C, strain dbp3, active compounds read low 0.971 | locus YGL086W, strain mad1, active compounds read low 0.997 | locus YGL167C, strain pmr1, active compounds read low 1.02 | locus YGL173C, strain kem1, active compounds read low 1.01 | locus YGL227W, strain vid30, active compounds read low 1 | locus YGL240W, strain doc1, active compounds read low 1.01 | locus YGL248W, strain PDE1, active compounds read low 0.996 | locus YGL253W, strain hxk2, active compounds read low 1.01 | locus YGR135W, strain pre9, active compounds read low 0.986 | locus YGR252W, strain gcn5, active compounds read low 0.983 | locus YHR013C, strain ard1, active compounds read low 0.988 | locus YHR027C, strain rpn1, active compounds read low 1 | locus YHR030C, strain SLT2, active compounds read low 0.996 and 0.987 | locus YHR079C, strain IRE1 (second series), active compounds read low 0.988 | locus YHR079C, strain IRE1, active compounds read low 0.98 | locus YHR094C, strain hxt1, active compounds read low 0.973 | locus YHR129C, strain ARP1, active compounds read low 1 | locus YHR142W, strain chs7, active compounds read low 0.996 | locus YHR200W, strain rpn10, active compounds read low 0.988 | locus YIL066C, strain RNR3, active compounds read low 1.01 | locus YIL073C, strain SPO22, active compounds read low 0.98 | locus YIL125W, strain kgd1, active compounds read low 0.987 | locus YIR030C, strain dcg1, active compounds read low 0.974 | locus YJL092W, strain hpr5, active compounds read low 1.01 | locus YJL095W, strain BCK1 (second series), active compounds read low 1 | locus YJL095W, strain BCK1, active compounds read low 1.01 and 1.04 | locus YJL115W, strain asf1, active compounds read low 1.01 | locus YJL129C, strain trk1, active compounds read low 1 | locus YJL134W, strain LCB3, active compounds read low 0.993 | locus YJL154C, strain vps35, active compounds read low 1.01 | locus YJL164C, strain tpk1, active compounds read low 1.01 | locus YJL166W, strain qcr8, active compounds read low 0.995 | locus YJL168C, strain set2, active compounds read low 0.977 | locus YJL187C, strain SWE1 (second series), active compounds read low 1 | locus YJL187C, strain SWE1, active compounds read low 0.99 | locus YJR043C, strain POL32, active compounds read low 1.03
